Experimental data published in ChEMBL document CHEMBL2218924, “A broad activity screen in support of a chemogenomic map for kinase signalling research and drug discovery” (Biochem J, 2013).

Target: T1, Dual specificity mitogen-activated protein kinase kinase 6 (Homo sapiens) (UniProt P52564)
T1 sequence (whole entry): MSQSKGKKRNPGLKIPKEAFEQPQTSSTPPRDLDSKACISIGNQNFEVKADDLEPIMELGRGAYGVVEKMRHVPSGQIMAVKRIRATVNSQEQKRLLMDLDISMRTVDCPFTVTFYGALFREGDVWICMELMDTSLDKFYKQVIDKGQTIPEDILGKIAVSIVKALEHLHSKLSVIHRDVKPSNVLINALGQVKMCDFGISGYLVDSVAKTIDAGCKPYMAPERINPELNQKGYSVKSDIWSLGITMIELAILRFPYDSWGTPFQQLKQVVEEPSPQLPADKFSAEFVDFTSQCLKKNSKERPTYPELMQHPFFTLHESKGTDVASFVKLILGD
Conditions: at 10 µM

Row | SMILES | residual activity
1 | N#Cc1cnc2cnc(NCc3cccnc3)cc2c1Nc1ccc(F)c(Cl)c1 | 7%
2 | CNc1cc2c(Nc3cccc(Br)c3)ncnc2cn1 | 79%
3 | O=C1NC(=O)c2cc(Nc3ccc(F)cc3)c(Nc3ccc(F)cc3)cc21 | 58%
4 | COc1cccc(-c2cc(=O)c3ccccc3o2)c1N | 77%
5 | Cc1cccc(-c2[nH]c(C(C)(C)C)nc2-c2ccc3c(c2)OCO3)n1 | 39%
6 | c1ccc(-c2n[nH]c3c2oc2ccccc23)cc1 | 89%
7 | Ic1cccc(CSc2nnc(-c3ccncc3)o2)c1 | 77%
8 | CO[C@@H]1[C@H](N(C)C(=O)c2ccccc2)C[C@H]2O[C@]1(C)n1c3ccccc3c3c4c(c5c6ccccc6n2c5c31)C(=O)NC4 | 58%
9 | NC(=O)c1ccc2[nH]c(-c3ccc(Oc4ccc(Cl)cc4)cc3)nc2c1 | 94%
10 | O=C1Nc2cc(Br)ccc2/C1=C1/Nc2ccccc2/C1=N\O | 65%
11 | COc1cc2ncnc(Nc3ccc(Oc4ccccc4)cc3)c2cc1OC | 83%
12 | CCOc1cc2ncnc(Nc3cccc(Br)c3)c2cc1OCC | 44%
13 | O=c1cc(-c2cccc3c2Sc2ccccc2S3)oc(N2CCOCC2)c1 | 78%
14 | c1ccc2c(-c3ccncc3)c[nH]c2c1 | 93%
15 | Nc1cccc(-c2cc3c(Oc4cccc(O)c4)ncnc3[nH]2)c1 | 20%
16 | Nc1nc(Nc2ccc(S(N)(=O)=O)cc2)nn1C(=S)Nc1c(F)cccc1F | 20%
17 | CC(C)n1cnc2c(NCc3ccccc3)nc(NCCCO)nc21 | 74%
18 | O=C1NC(=O)/C(=C\c2ccc3nccnc3c2)S1 | 85%
19 | O=C(O)c1ccc2c3c1cccc3c(=O)n1c3ccccc3nc21 | 64%
20 | COc1cc2ncnc(Nc3ccc(O)c(Br)c3)c2cc1OC | 27%
